Source: PubChem BioAssay (EPA / NIEHS)
Records with an inconclusive call do not appear. Calls of active or inactive are those of the source. The calls were made as follows: active = hit-call score of the fitted dose curve at least 0.9, where 1 is the maximum; inconclusive = response in the unintended direction; inactive = score below 0.9.

What was measured:
[1] = target: Cellular tumor antigen p53 (Homo sapiens) (UniProt P04637); assay: TOX21_p53_BLA_p2_ratio: Tox21 HCT-116 p53 Agonism Beta-lactamase Assay, Ratio, Phase 2 (AID 2283592)
In short: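 Gain-of-signal p53 agonism was scored from the beta-lactamase FRET ratio (460/530 nm, 405 nm excitation) in HCT116 cells treated 16 h at 37C, 5% CO2, with DMSO serving as negative control and baseline.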

[2] = TOX21_p53_BLA_p3_viability: Viability Assessment in the Tox21 HCT-116 p53 Agonism Beta-lactamase Assay, Phase 3 (AID 2283593);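 also: cells exposed to compound for 16 h before reading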
In short: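 HCT116 cells, 4000/well, dosed 5 h after plating by pin transfer (217-fold dilution from DMSO stock) and incubated 16 h at 37C, 5% CO2. Viability read as ATP luminescence with CellTiter-Glo after 30 min at room temperature.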

[3] = target: Cellular tumor antigen p53 (Homo sapiens) (UniProt P04637); assay: TOX21_p53_BLA_p5_ratio: Tox21 HCT-116 p53 Agonism Beta-lactamase Assay, Ratio, Phase 5 (AID 2283599)
In short: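 HCT-116 p53-bla cells (4000/well) plated 5 h, dosed with compound (217-fold DMSO dilution) for 16 h at 37 C; CCF4-AM substrate 2 h at room temperature. Activity is the 460/530 nm emission ratio (405 nm excitation), fitted in gain-of-signal direction versus DMSO.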

[4] = TOX21_p53_BLA_p5_viability: Viability Assessment in the Tox21 HCT-116 p53 Agonism Beta-lactamase Assay, Phase 5 (AID 2283600)
In short: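 After the 460/530 nm beta-lactamase measurement, the wells received an ATP-detection luciferase reagent; signal was read 30 min later at RT. Compound treatment lasted 16 h on cells pre-incubated 5 h post-seeding.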

[5] = target: Cellular tumor antigen p53 (Homo sapiens) (UniProt P04637); assay: TOX21_p53_BLA_p4_ratio: Tox21 HCT-116 p53 Agonism Beta-lactamase Assay, Ratio, Phase 4 (AID 2283601)
In short: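 HCT-116 p53 beta-lactamase reporter cells (4000/well) preincubated 5 h, then compound (217-fold dilution of DMSO stock) for 16 h at 37C. CCF4-AM substrate added 2 h at room temperature; 460/530 nm emission ratio fitted upward versus DMSO.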

[6] = TOX21_p53_BLA_p4_viability: Viability Assessment in the Tox21 HCT-116 p53 Agonism Beta-lactamase Assay, Phase 4 (AID 2283597);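 also: hits lower the luminescence signal meaning cytotoxicity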
In short: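 Following a 16 h exposure at 37C, the treated HCT116 wells were first read for the FRET ratio. They were then lysed with CellTiter-Glo, and ATP luminescence was recorded after 30 min at room temperature.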

[7] = target: Cellular tumor antigen p53 (Homo sapiens) (UniProt P04637); assay: TOX21_p53_BLA_p3_ratio: Tox21 HCT-116 p53 Agonism Beta-lactamase Assay, Ratio, Phase 3 (AID 2283596)
In short: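 HCT116 p53-bla cells (4000/well) given compound in DMSO (217-fold dilution) after 5 h, incubated 16 h at 37C. CCF4-AM substrate 2 h at room temperature; 460/530 nm emission ratio, gain fitted against DMSO.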

Measured: outcome

Chain of Cellular tumor antigen p53 (Homo sapiens) (P04637 whole entry, looked up): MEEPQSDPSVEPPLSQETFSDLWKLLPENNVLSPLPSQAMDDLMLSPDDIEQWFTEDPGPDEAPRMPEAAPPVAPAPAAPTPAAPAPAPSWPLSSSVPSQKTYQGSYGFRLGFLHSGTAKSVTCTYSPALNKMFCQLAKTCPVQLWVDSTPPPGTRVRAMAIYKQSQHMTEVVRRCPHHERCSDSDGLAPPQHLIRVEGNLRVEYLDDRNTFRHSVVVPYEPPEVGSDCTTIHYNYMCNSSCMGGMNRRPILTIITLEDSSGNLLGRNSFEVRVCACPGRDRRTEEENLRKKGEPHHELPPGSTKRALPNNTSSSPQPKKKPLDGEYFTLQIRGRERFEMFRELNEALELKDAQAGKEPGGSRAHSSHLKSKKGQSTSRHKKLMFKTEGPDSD

Cc1ccc2ccccc2n1
inactive: [1] | [2] | [3] | [4] | [5]

CCCCC(CC)COCCC#N (stereo not given)
inactive: [1] | [6] | [3] | [4]

CCCCCOC(=O)CCC
inactive: [1] | [2] | [3] | [4] | [5]

COc1ccc(OC)c(OC)c1
inactive: [2] | [7] | [3] | [4] | [5]

O=P(c1ccccc1)(c1ccccc1)c1ccccc1
inactive: [1] | [2] | [6] | [4]

c1cc(C(c2ccc(OCC3CO3)cc2)c2ccc(OCC3CO3)cc2)ccc1OCC1CO1 (stereo not given)
inactive: [2] | [6] | [4]

CNCCO
inactive: [1] | [7] | [6] | [4]

CC(=O)O[C@H](CC(=O)[O-])C[N+](C)(C)C
inactive: [1] | [2] | [7] | [4]

O=C(O)CCSCCC(=O)O
inactive: [1] | [7] | [6] | [3] | [4] | [5]
